About 79,000 compounds went through this panel and 15% of them were active in at least one assay; those are over-represented in the sample as a whole. A number with no mark means an inactive call. Calls of active or inactive are those of the source. Cut-off read from the data, not from the text of the source: active = growth inhibition above about 70%; inactive = the rest. Where a SMILES comes first, the peptide text is derived from it. The star is where a group is joined. Cbz = O=C(OCc1ccccc1)*
Tests used:
[1] = NCI Yeast Anticancer Drug Screen. Data for the rad50 strain (AID 155);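 note: 0% = growth of vehicle-only cultures of the same strain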; settings: S. cerevisiae rad50 strain growth inhibition, hits give high values
Procedure, shortened: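 A DNA repair-deficient yeast mutant serves as the test organism; compound-induced growth inhibition is calculated against vehicle-treated cells.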

[2] = NCI Yeast Anticancer Drug Screen. Data for the mec2-1 strain (AID 157); settings: S. cerevisiae mec2-1 strain, hits give high values
Procedure, shortened: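 Using mec2-1 yeast: add compound, measure growth, express inhibition versus vehicle-treated cultures.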

[3] = NCI Yeast Anticancer Drug Screen. Data for the sgs1 mgt1 strain (AID 161);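 note: 0% = growth of cultures given vehicle only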; settings: S. cerevisiae sgs1 mgt1 strain, hits give high values
Procedure, shortened: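 Percent growth inhibition was derived by comparing compound-exposed mutant yeast with vehicle-exposed cultures. The strain carries alterations in DNA damage repair.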

[4] = NCI Yeast Anticancer Drug Screen. Data for the cln2 rad14 strain (AID 165);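 note: 0% = growth equal to vehicle treated cultures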; settings: S. cerevisiae cln2 rad14 strain, hits give high values
Procedure, shortened: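 Yeast strain cln2 rad14, bearing defects in cell cycle control and DNA repair, serves as the test system; values reflect growth inhibition compared with vehicle.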

[5] = NCI Yeast Anticancer Drug Screen. Data for the bub3 strain (AID 167); settings: S. cerevisiae bub3 mutant strain, hits give high values
Procedure, shortened: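 Inhibition values come from growth of compound-treated mutant yeast normalised to vehicle-treated controls.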

[6] = NCI Yeast Anticancer Drug Screen. Data for the mlh1 rad18 strain (AID 175); settings: S. cerevisiae mlh1 rad18 strain growth inhibition, hits give high values
Procedure, shortened: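 Steps: expose repair-defective yeast to compound; measure growth; express inhibition against vehicle-treated controls.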

[7] = at 5.0 µM (retest, dose inferred, filed as 0.5)
[8] = at 50.0 µM (retest, dose inferred, filed as 5.0)

Structure (SMILES) | growth inhibition [1, 7] | growth inhibition [1, 8] | growth inhibition ([1]; at 50.0 µM) | growth inhibition [2, 7] | growth inhibition [2, 8] | growth inhibition ([2]; at 50.0 µM) | growth inhibition [3, 7] | growth inhibition [3, 8] | growth inhibition ([3]; at 50.0 µM) | growth inhibition [4, 7] | growth inhibition [4, 8] | growth inhibition ([4]; at 50.0 µM) | growth inhibition [5, 7] | growth inhibition [5, 8] | growth inhibition ([5]; at 50.0 µM) | growth inhibition [6, 7] | growth inhibition [6, 8] | growth inhibition ([6]; at 50.0 µM)
O=C1C=CC(=C(c2ccccc2)c2ccc(O)cc2)C=C1 | -5% | 75% (active) | 31.3% | -8% | 72% (active) | 80.3% (active) | -5% | -27% | 65.3% | -7% | 76% (active) | 27.6% | -8% | 92% (active) | 92.2% (active) | 2% | 86% (active) | 81% (active)
C(CCCCCN1CCCCC1)CCCCN1CCCCC1 | -14% | -9% | -2.7% | -20% | -8% | 5.4% | 3% | -14% | 7.2% | 3% | 6% | 6.75% | -11% | -18% | -27.2% | -1% | 10% | 6.85%
CC(O)c1cccnc1 (stereo not drawn) | 11% | -8% | 65.5% | 10% | 1% | 49.6% | 4% | -1% | 20% | 20% | 41% | 58.1% | -6% | 47% | 28.6% | -9% | 51% | 66%
CC1CCN(CCOC(=O)C(c2ccccc2)C2C=CCCC2)C1C (stereo not drawn) | 16% | 59% | 81.1% (active) | 45% | 71% (active) | 58.9% | 53% | 80% (active) | 84.5% (active) | 16% | 53% | 86.9% (active) | 16% | 50% | 62% | 54% | 78% (active) | 77.5% (active)
O=c1sc(=S)[nH]c2ccccc12 | -3% | 10% | 76.8% (active) | 6% | 43% | 69.1% | 3% | 41% | 78.9% (active) | -4% | 3% | 71.5% (active) | -1% | 7% | 67.5% | 16% | 31% | 72.2% (active)
CC(C)/C=C1\CCOC1=O | 0% | 9% | 36.3% | -3% | 1% | 14.8% | 1% | 5% | 39.8% | 5% | 3% | 44.5% | -3% | 4% | -0.55% | 0% | 6% | 21.7%
CCOC(=O)C1(C#N)C(c2ccccc2)CC(O)(c2ccc([N+](=O)[O-])cc2)C(C(=O)c2ccc([N+](=O)[O-])cc2)C1c1ccccc1 (stereo not drawn) | -10% | -25% | 15.6% | 5% | -12% | 14.3% | -8% | 0% | -6.4% | -18% | -17% | 31.4% | -13% | 2% | 6% | 1% | -3% | 21.2%
O=C1OCC2=C1C(c1ccc(Cl)cc1)c1cc3c(cc1O2)OCO3 (stereo not drawn) | 8% | 10% | -23.4% | 9% | 8% | -20.4% | 4% | 16% | -5.5% | 2% | 18% | 19.4% | 17% | 21% | 6.15% | 17% | 7% | -15.8%
Cc1cc(OC(=O)CCl)ccc1C(C)(C)C | 1% | 12% | 56.4% | 2% | 13% | 40.5% | 0% | 1% | 56.4% | 5% | 5% | 5.5% | 0% | 5% | 30.5% | 2% | 18% | 84.6% (active)
COc1ccc(Oc2ccc(C(=O)C(CN(C)C)CN(C)C)cc2)cc1 | -4% | 96% (active) | 84% (active) | -13% | 97% (active) | 87.8% (active) | 11% | 98% (active) | 85.8% (active) | -2% | 95% (active) | 87.8% (active) | -3% | 96% (active) | 85.6% (active) | 0% | 96% (active) | 86.5% (active)
O=c1ccc([N+](=O)[O-])c[nH]1.[Ag] | 98% (active) | 98% (active) | 99.5% (active) | 99% (active) | 99% (active) | 99.3% (active) | 99% (active) | 98% (active) | 99.1% (active) | 98% (active) | 100% (active) | 98.2% (active) | 98% (active) | 98% (active) | 98.3% (active) | 98% (active) | 97% (active) | 99% (active)
C[n+]1c(/C=C/c2ccc(N3CCCC3)cc2)sc2ccccc21 | 76% (active) | 98% (active) | 98.6% (active) | 37% | 99% (active) | 99.2% (active) | 95% (active) | 99% (active) | 98.5% (active) | 60% | 98% (active) | 98.8% (active) | 46% | 98% (active) | 98.2% (active) | 85% (active) | 98% (active) | 98.8% (active)
O=C(NC(Cc1ccc(O)cc1)C(=O)NC(Cc1ccccc1)C(=O)O)OCc1ccccc1 (stereo not drawn) (Cbz-Tyr-Phe-OH; configuration not given here) | -6% | -1% | -17.3% | 29% | -1% | 5.85% | -2% | 0% | 34.1% | 1% | 1% | -36.5% | -5% | -3% | -4.3% | -2% | -1% | -0.6%
CC(=NCC(=O)O)c1ccccc1 | -12% | -6% | 48.5% | -6% | -3% | -20.2% | -8% | -4% | -52.9% | 2% | -6% | -4.8% | 10% | 13% | -22.1% | -4% | 1% | -5.7%
CCc1cccc(C(C)(C)C)c1NC(=S)N/C=C(\C#N)C(=O)c1ccc2ccccc2c1 | -5% | 34% | 67.4% | -26% | 25% | 35.5% | -8% | 22% | 70.7% (active) | -18% | 8% | 29.3% | -17% | 18% | 63.9% | -6% | 38% | 65.2%
CC(=O)C1C(=O)C=C(C)OC1=O (stereo not drawn) | 4% | 21% | 40.5% | 8% | 18% | 29.1% | 1% | 18% | -0.75% | 7% | 13% | 3.7% | 0% | 2% | 28.9% | 4% | 23% | 70.7% (active)
O=c1ccnc(Sc2ccc([N+](=O)[O-])cc2[N+](=O)[O-])[nH]1 | 16% | 94% (active) | 47.2% | 8% | 94% (active) | 54.6% | 2% | 87% (active) | 84% (active) | 1% | 74% (active) | 59.1% | -1% | 92% (active) | 52.5% | 2% | 93% (active) | 49.6%
C=CCNC(=S)N/N=C(\CCC)c1ccccn1 | 98% (active) | 95% (active) | 99.3% (active) | 99% (active) | 96% (active) | 99.6% (active) | 99% (active) | 96% (active) | 99.6% (active) | 96% (active) | 93% (active) | 99.2% (active) | 98% (active) | 95% (active) | 99.5% (active) | 99% (active) | 95% (active) | 47.9%
COC(=O)C1(Cc2ccccc2)Cc2c(C)ccc(C)c2C1=O (stereo not drawn) | -4% | 12% | 43.1% | -3% | 16% | 19.2% | 13% | 42% | 61.6% | -1% | 2% | 39.2% | 28% | 62% | 64.2% | -2% | 13% | 70.2% (active)
O=C1C(Cl)=C(Cl)C(=C2C(Cl)=C(Cl)C(=O)C(Cl)=C2Cl)C(Cl)=C1Cl | 98% (active) | 99% (active) | 99.5% (active) | 97% (active) | 100% (active) | 99.6% (active) | 91% (active) | 99% (active) | 99.5% (active) | 99% (active) | 99% (active) | 99% (active) | 79% (active) | 98% (active) | 99.5% (active) | 97% (active) | 99% (active) | 99.4% (active)
Nn1c(-c2ccccc2)nn(C(=O)c2ccccc2)c1=O | 0% | 39% | 39.5% | -2% | 45% | 39.7% | 15% | 50% | 60% | -1% | 8% | 30.4% | -3% | 62% | 14.7% | 1% | 58% | 87.7% (active)
O=C(O)C(CCc1cccc2ccccc12)c1ccccc1 (stereo not drawn) | 13% | 97% (active) | 99.6% (active) | 2% | 95% (active) | 99.2% (active) | 5% | 98% (active) | 99.5% (active) | -4% | 96% (active) | 99.3% (active) | 3% | 73% (active) | 99% (active) | 5% | 98% (active) | 99.4% (active)
COc1ccc2c(c1)Cc1cc(NC(=O)N(CCCl)N=O)ccc1-2 | -2% | 85% (active) | 90.2% (active) | 2% | 88% (active) | 55.9% | 3% | 77% (active) | 89.2% (active) | -5% | 49% | -0.85% | -11% | 41% | 22.9% | 28% | 94% (active) | 95.6% (active)
CN(C)c1nc(N(C)C)sc(=O)n1 | 0% | 91% (active) | 85% (active) | -4% | 28% | 25.8% | 2% | 78% (active) | 69% | 8% | 26% | 1.5% | -10% | 37% | -3.6% | 9% | 86% (active) | 76.3% (active)
S=C(Nc1ccc2cn[nH]c2c1)Nc1ccc2cn[nH]c2c1 | 7% | 46% | 79.1% (active) | 16% | 0% | -12.9% | -5% | 5% | 30.9% | -25% | 2% | -1.15% | 7% | 1% | 40% | 2% | 17% | 41.9%
O=[N+]([O-])c1c[nH]c2ncnc(SCc3ccccc3)c12 | 98% (active) | 98% (active) | 100% (active) | 99% (active) | 99% (active) | 99.3% (active) | 99% (active) | 99% (active) | 99.2% (active) | 86% (active) | 99% (active) | 94.3% (active) | 97% (active) | 99% (active) | 98.7% (active) | 98% (active) | 98% (active) | 98.9% (active)
